Measured values as given in the supplement of paper PMC7411054.
Where a name gives a salt, the structure may show the parent alone.

Legend:
Test in all cases: phenotypically active (imaging signature differs from DMSO and reproducible) at any of 0.3-9 uM (binary (1 = active, 0 = inactive)); higher = active
Details in all cases: treatment time: 24 h
[1] = test system: A549-ACTB-RAB5A
In short: (§1)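 Fifteen reporter lines derived from A549, HepG2 and WPMY1 cells by gene editing, carrying BFP for segmentation plus GFP and RFP/FusionRed markers, were exposed to 0.3, 1, 3 or 9 µM for 24 h in four wells each and imaged live. Live-cell features from each well were normalised to solvent control wells. A well set counted as deviating when ≥3 of 4 wells lay beyond the 95th percentile of control Euclidean distances, and as reproducible when the median replicate Pearson correlation exceeded the 95th percentile of non-replicates. Phenotypic activity was assigned only when both criteria were met.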

[2] = test system: A549-CANX-COX4
In short: as §1

[3] = test system: A549-GM130-SQSTM1
In short: as §1

[4] = test system: A549-TP53BP1-CLTA
In short: as §1

[5] = test system: A549-TUBA1B-RELA
In short: as §1

[6] = test system: HepG2-ACTB-RAB5A
In short: as §1

[7] = test system: HepG2-CANX-COX4
In short: as §1

[8] = test system: HepG2-GM130-SQSTM1
In short: as §1

[9] = test system: HepG2-TP53BP1-CLTA
In short: as §1

[10] = test system: HepG2-TUBA1B-RELA
In short: as §1

[11] = test system: WPMY1-ACTB-RAB5A
In short: as §1

[12] = test system: WPMY1-CANX-COX4
In short: as §1

[13] = test system: WPMY1-GM130-SQSTM1
In short: as §1

[14] = test system: WPMY1-TP53BP1-CLTA
In short: as §1

[15] = test system: WPMY1-TUBA1B-RELA
In short: as §1

Measured: phenotypically active

O=C1NC(=O)C(c2ccccc2)(c2ccccc2)N1 [phenytoin]
inactive: [1] 0 | [2] 0 | [3] 0 | [4] 0 | [5] 0 | [6] 0 | [7] 0 | [8] 0 | [9] 0 | [10] 0 | [11] 0 | [12] 0 | [13] 0 | [14] 0 | [15] 0

Nc1ncnc2c1ncn2[C@H]1O[C@@H](C(=O)N2CCN(CC(=O)Nc3cccc4c3CNC4=O)CC2)[C@H](O)[C@@H]1O
inactive: [1] 0 | [2] 0 | [3] 0 | [4] 0 | [5] 0 | [6] 0 | [7] 0 | [8] 0 | [9] 0 | [10] 0 | [11] 0 | [12] 0 | [13] 0 | [14] 0 | [15] 0

Cn1nnc2c(C(N)=O)ncn2c1=O [temozolomide]
inactive: [1] 0 | [2] 0 | [3] 0 | [4] 0 | [5] 0 | [6] 0 | [7] 0 | [8] 0 | [9] 0 | [10] 0 | [11] 0 | [12] 0 | [13] 0 | [14] 0 | [15] 0

CCN1C(C)(C)CC(Oc2ccc(C(=O)Nc3ccc(NC(=O)Nc4cc(C(C)(C)C)on4)cc3)nc2)CC1(C)C
inactive: [1] 0 | [2] 0 | [3] 0 | [4] 0 | [5] 0 | [6] 0 | [7] 0 | [8] 0 | [9] 0 | [10] 0 | [11] 0 | [12] 0 | [13] 0 | [14] 0 | [15] 0

CCCCC1=NC2(CCCC2)C(=O)N1Cc1ccc(-c2ccccc2-c2nnn[nH]2)cc1 [irbesartan]
inactive: [1] 0 | [2] 0 | [3] 0 | [4] 0 | [5] 0 | [6] 0 | [7] 0 | [8] 0 | [9] 0 | [10] 0 | [11] 0 | [12] 0 | [13] 0 | [14] 0 | [15] 0

O=C1CCc2c(ccc3ccccc23)O1 [Splitomicin]
inactive: [1] 0 | [2] 0 | [3] 0 | [4] 0 | [5] 0 | [6] 0 | [7] 0 | [8] 0 | [9] 0 | [10] 0 | [11] 0 | [12] 0 | [13] 0 | [14] 0 | [15] 0

C=CCc1ccccc1OC[C@@H](O)CNC(C)C [Alprenolol hydrochloride]
inactive: [1] 0 | [2] 0 | [3] 0 | [4] 0 | [5] 0 | [6] 0 | [7] 0 | [8] 0 | [9] 0 | [10] 0 | [11] 0 | [12] 0 | [13] 0 | [14] 0 | [15] 0

CC(=O)Oc1ccccc1C(=O)O [aspirin]
inactive: [1] 0 | [2] 0 | [3] 0 | [4] 0 | [5] 0 | [6] 0 | [7] 0 | [8] 0 | [9] 0 | [10] 0 | [11] 0 | [12] 0 | [13] 0 | [14] 0 | [15] 0

C[C@]12CC[C@@H]3c4ccc(O)cc4CC[C@H]3[C@@H]1CCC2=O [estrone]
inactive: [1] 0 | [2] 0 | [3] 0 | [4] 0 | [5] 0 | [6] 0 | [7] 0 | [8] 0 | [9] 0 | [10] 0 | [11] 0 | [12] 0 | [13] 0 | [14] 0 | [15] 0

CC(C)[C@H]1CC[C@H](C(=O)N[C@H](Cc2ccccc2)C(=O)O)CC1 [nateglinide]
inactive: [1] 0 | [2] 0 | [3] 0 | [4] 0 | [5] 0 | [6] 0 | [7] 0 | [8] 0 | [9] 0 | [10] 0 | [11] 0 | [12] 0 | [13] 0 | [14] 0 | [15] 0

COc1ccc(C(C)=O)c(O)c1 [2'-Hydroxy-4'-Methoxyacetophenone]
inactive: [1] 0 | [2] 0 | [3] 0 | [4] 0 | [5] 0 | [6] 0 | [7] 0 | [8] 0 | [9] 0 | [10] 0 | [11] 0 | [12] 0 | [13] 0 | [14] 0 | [15] 0

COC(=O)C1=CO[C@@H](O[C@@H]2O[C@H](CO)[C@@H](O)[C@H](O)[C@H]2O)[C@H]2[C@@H]1C(=O)C[C@@H]2C [Verbenaline]
inactive: [1] 0 | [2] 0 | [3] 0 | [4] 0 | [5] 0 | [6] 0 | [7] 0 | [8] 0 | [9] 0 | [10] 0 | [11] 0 | [12] 0 | [13] 0 | [14] 0 | [15] 0

c1ccc2c(c1)CN1CCCC1=N2 [Desoxypeganine Hydrochloride]
inactive: [1] 0 | [2] 0 | [3] 0 | [4] 0 | [5] 0 | [6] 0 | [7] 0 | [8] 0 | [9] 0 | [10] 0 | [11] 0 | [12] 0 | [13] 0 | [14] 0 | [15] 0

Brc1c(NC2=NCCN2)ccc2nccnc12 [brimonidine]
inactive: [1] 0 | [2] 0 | [3] 0 | [4] 0 | [5] 0 | [6] 0 | [7] 0 | [8] 0 | [9] 0 | [10] 0 | [11] 0 | [12] 0 | [13] 0 | [14] 0 | [15] 0
